This is an account of results in PubChem BioAssay (Tox21).

Assay [1] concerns the target Thyrotropin receptor (Homo sapiens) (UniProt P16473). The assay can be described thus: qHTS assay to identify small molecule antagonists of the thyroid stimulating hormone receptor (TSHR) signaling pathway (AID 1259385; calls by dose curve; further: nearly all actives have a fitted effect of over 20% in size). The essentials: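 TSHR-HEK293 cells (800/well) plated 18 h, then compounds with Ro20-1724 and TSH at 1.5 ng/mL final, 30 min at room temperature. cAMP quantified by HTRF (cAMP-d2/anti-cAMP-cryptate, 1 h); 15 concentrations in triplicate.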

The nature of assay [2]: qHTS assay to identify small molecule agonists of the estrogen receptor alpha (ER-alpha) signaling pathway in the presence of an antagonist - cell viability counter screen (AID 1259386).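 Further: series mostly up to about 92 µM; cells exposed to compounds for 22 h at 37 °C before the viability read; nearly all actives have a fitted effect of over 30% in size.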 The essentials:
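The test measures whether compounds kill ER-alpha reporter cells (VM7Luc4E2) under antagonist co-treatment (ICI-182,780, 10.0nM). Fluorescence from CellTiter-Fluor is read after a 22hr exposure.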

Assay [3] deals with Progesterone receptor (Homo sapiens) (UniProt P06401). The assay can be described thus: qHTS assay to identify small molecule agonists of the progesterone receptor (PR) signaling pathway (AID 1346784; calls by dose curve; further: nearly all actives have a fitted effect of over 30% in size; further: potency means the concentration at half of the fitted maximal effect). The essentials:
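The screen uses PR-UAS-bla HEK 293T cells in charcoal-stripped serum (2%). Compounds are applied for 16 hr at 37C after a 6 hr pre-incubation, and reporter activity is detected with a FRET beta-lactamase substrate after 2 hr at room temperature.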

The target is the same in assay [4]. The assay is described as follows: qHTS assay to identify small molecule antagonists of the progesterone receptor (PR) signaling pathway (AID 1346795; active means well fitted inhibition curve with a large enough effect in the signal ratio in the repeat runs, not every such curve was filed as active; the % refers to the signal ratio). The procedure, abridged:
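After 6 hr plating at 37C in 2% stripped-serum medium, PR-UAS-bla HEK293T cells got compounds, then 1 nM R5020. Sixteen hours later, LiveBLAzer substrate was applied for 2 hr at room temperature and fluorescence was recorded.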

A short description of assay [5]: qHTS assay to identify small molecule antagonists of the progesterone receptor (PR) signaling pathway - cell viability counter screen (AID 1346798). Further: series mostly up to about 92 µM; nearly all actives have a fitted effect of over 50% in size. The procedure, abridged:
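Viability was determined by ATP-based luminescence (CellTiter-Glo) in PR-UAS-bla HEK293T cells cultured in 2% charcoal-stripped serum and incubated 16 hr with compounds under R5020 stimulation.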

Assay [6] can be described thus: qHTS assay to identify small molecule agonists of the progesterone receptor (PR) signaling pathway - cell viability counter screen (AID 1346799; calls by dose curve; further: nearly all actives have a fitted effect of over 45% in size). The essentials: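 Viability was scored by ATP luminescence (CellTiter-Glo, 30 min, room temperature) in the same wells used for the reporter readout, after 16 hr compound exposure of PR-UAS-bla HEK293T cells.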
Assay [7] in a line: qHTS assay to identify small molecule antagonists of the TGF-beta/Smad signaling pathway - cell viability counter screen (AID 1346824). Further: nearly all actives have a fitted effect of over 50% in size. The essentials: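 SBE-bla HEK 293T cells, incubated overnight, then compound plus 0.25 ng/mL TGF-beta1 (stock added) for 5 hr at 37 C. Viability was read in the same wells by CellTiter-Glo luminescence after 30 min at room temperature.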
The nature of assay [8]: qHTS assay to identify small molecule agonists of the TGF-beta/Smad signaling pathway - cell viability counter screen (AID 1346829). Further: top concentration of the series differs between compounds; nearly all actives have a fitted effect of over 45% in size. The procedure, abridged:
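Compound-treated SBE-bla HEK 293T cells (5 hr, 37 C) were assessed for viability with CellTiter-Glo in parallel with the reporter read.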

A short description of assay [9]: qHTS assay to identify small molecule agonists of the TGF-beta/Smad signaling pathway (AID 1346859; active means well fitted activation curve with a large enough effect in the signal ratio in the repeat runs, not every such curve was filed as active; the % refers to the signal ratio; further: series mostly up to about 77 µM). The essentials: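 Dual-wavelength fluorescence (460/530 nm emission) quantified beta-lactamase expression under the Smad binding element in HEK 293T cells following 5 hr compound treatment at 37 C.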
Assay [10] deals with Thyrotropin-releasing hormone receptor (Homo sapiens) (UniProt P34981). The assay can be described thus: qHTS assay to identify small molecule antagonists of the thyrotropin-releasing hormone receptor (TRHR) signaling pathway (AID 1346877; active means well fitted inhibition curve with a large enough effect in the repeat runs, not every such curve was filed as active; further: series mostly up to about 51 µM). The procedure, abridged: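 Overnight-plated (18 h, 37 °C) HEK293 cells expressing TRHR were dye-loaded 2 h, treated with compound, then stimulated with TRH at 1 nM final. Fluorescence intensity was captured every second for 3 min.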
Chain of Thyrotropin-releasing hormone receptor (Homo sapiens) (P34981 whole entry, looked up): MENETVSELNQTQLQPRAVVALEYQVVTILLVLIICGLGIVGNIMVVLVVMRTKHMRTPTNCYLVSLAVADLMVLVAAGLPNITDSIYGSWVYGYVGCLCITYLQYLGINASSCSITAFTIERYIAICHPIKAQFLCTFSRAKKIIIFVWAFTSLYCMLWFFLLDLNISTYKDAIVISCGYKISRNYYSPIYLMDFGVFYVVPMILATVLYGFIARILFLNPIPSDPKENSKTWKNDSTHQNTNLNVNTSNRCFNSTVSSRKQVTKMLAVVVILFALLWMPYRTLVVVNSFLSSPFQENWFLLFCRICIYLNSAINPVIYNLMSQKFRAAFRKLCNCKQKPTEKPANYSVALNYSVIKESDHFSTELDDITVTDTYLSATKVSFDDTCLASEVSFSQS

Structures are written as SMILES. Values without a mark were called inactive. Records with an inconclusive call do not appear. Active and inactive are the calls of the source. Unless noted, the call rests on the fitted dose curve; in most records, active means well fitted curve in the direction sought with a large enough effect in the repeat runs; inconclusive means weak or mixed curves; inactive means no such curve, though single readings can be large; an effect the other way counts as inactive or inconclusive.
On the % scale 0 is the no-effect control and ±100 the full control effect.

Chain of Thyrotropin receptor (Homo sapiens) (P16473 whole entry, looked up): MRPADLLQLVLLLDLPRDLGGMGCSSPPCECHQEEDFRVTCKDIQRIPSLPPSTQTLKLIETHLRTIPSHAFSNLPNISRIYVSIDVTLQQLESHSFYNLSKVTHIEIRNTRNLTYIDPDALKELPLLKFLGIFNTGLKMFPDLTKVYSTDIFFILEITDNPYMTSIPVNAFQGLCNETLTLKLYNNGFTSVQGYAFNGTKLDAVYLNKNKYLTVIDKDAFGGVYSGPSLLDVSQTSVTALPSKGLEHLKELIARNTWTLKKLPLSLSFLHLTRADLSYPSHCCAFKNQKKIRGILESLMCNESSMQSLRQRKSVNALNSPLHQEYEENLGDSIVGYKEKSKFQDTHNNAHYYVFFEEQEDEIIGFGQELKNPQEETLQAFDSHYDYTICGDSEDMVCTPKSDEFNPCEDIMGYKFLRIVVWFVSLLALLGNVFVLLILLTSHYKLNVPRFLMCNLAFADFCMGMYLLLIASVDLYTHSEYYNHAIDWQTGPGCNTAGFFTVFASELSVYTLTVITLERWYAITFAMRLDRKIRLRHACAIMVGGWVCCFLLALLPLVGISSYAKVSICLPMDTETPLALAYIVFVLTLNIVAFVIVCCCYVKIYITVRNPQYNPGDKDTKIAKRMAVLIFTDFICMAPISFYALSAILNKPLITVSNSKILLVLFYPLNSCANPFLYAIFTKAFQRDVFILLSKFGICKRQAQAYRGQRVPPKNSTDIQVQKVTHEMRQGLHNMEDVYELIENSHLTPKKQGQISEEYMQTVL
Chain of Progesterone receptor (Homo sapiens) (P06401 whole entry, looked up): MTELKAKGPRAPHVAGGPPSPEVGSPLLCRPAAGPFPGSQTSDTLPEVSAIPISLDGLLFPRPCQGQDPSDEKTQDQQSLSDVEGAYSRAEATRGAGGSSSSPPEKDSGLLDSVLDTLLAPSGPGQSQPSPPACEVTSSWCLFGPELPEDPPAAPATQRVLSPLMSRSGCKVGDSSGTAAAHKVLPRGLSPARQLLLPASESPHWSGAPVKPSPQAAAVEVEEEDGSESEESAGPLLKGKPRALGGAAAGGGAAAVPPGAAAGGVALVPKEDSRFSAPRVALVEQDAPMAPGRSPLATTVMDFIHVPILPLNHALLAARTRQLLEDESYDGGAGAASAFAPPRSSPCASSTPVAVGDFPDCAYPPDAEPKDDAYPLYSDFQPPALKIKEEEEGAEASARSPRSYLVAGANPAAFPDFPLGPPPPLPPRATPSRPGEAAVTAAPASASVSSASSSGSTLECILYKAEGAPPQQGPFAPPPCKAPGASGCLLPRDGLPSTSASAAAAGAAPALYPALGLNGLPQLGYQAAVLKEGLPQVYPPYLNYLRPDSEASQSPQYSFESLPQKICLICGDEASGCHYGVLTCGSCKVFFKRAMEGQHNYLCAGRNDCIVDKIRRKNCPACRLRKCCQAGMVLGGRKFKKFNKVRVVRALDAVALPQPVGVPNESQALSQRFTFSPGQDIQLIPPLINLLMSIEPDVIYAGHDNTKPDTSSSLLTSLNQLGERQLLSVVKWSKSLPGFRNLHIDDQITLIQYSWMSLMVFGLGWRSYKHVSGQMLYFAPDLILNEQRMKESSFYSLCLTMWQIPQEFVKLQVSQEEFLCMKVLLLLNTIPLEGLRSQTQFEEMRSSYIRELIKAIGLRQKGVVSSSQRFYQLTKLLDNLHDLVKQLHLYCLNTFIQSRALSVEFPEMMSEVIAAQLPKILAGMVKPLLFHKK

With `O=C1[C@@H]2[C@H]3CC[C@H](C3)[C@@H]2C(=O)N1CCCCN1CCN(c2ncccn2)CC1`, the Potency entry in assay [1], in [2], in assay [3], in assay [4], in [5] and in assay [6] was “inactive” in each case. In [8], the Potency entry was “inactive”. Further, in assay [7], the call was inactive.

Consider `CCCCCCCCCCCCCCCC(=O)OCC`, for which the Potency entry in [1], in [2], in [3], in assay [4], in [5] and in assay [6] was “inactive” throughout. Moreover, the Potency result in assay [8] and in assay [9] was “inactive” throughout. Besides, the call in assay [7] and in assay [10] was inactive.

Take `CCCCCCCCCCCCCCCCCC(=O)OCC(CC)CCCC` (stereo not given): the Potency result in [1], in assay [2], in assay [3], in [4], in assay [5] and in [6] was “inactive” in each case. The Potency entry in assay [8] and in [9] was “inactive” in each case. In assay [7], the call was inactive.

As for `COC(=O)c1sccc1S(N)(=O)=O`, the Potency result in [1], in assay [2], in assay [3], in [4], in assay [5] and in assay [6] was “inactive” in each case. For the same molecule, the Potency result in assay [8] and in [9] was “inactive” in each case. Besides, the result in assay [7] was inactive.

`CC(C)c1ccc(C(=O)N=C(N)N)cc1S(C)(=O)=O`: the Potency result in assay [1], in [2], in assay [3], in [4], in [5] and in assay [6] was “inactive” each time. In addition, the Potency entry in assay [8] and in [9] was “inactive” in each case. The molecule was classed as inactive in assay [7].

As for `COC(CC(C)CCCC(C)(C)O)OC` (stereo not given), the Potency result in [1], in [2], in assay [3], in assay [4], in assay [5] and in assay [6] was “inactive” in each case. In addition, the Potency entry in [8] and in assay [9] was “inactive” throughout. Moreover, the molecule was called inactive in assay [7].

For the molecule `O=[N+]([O-])c1ccc2ncccc2c1`, the Potency entry in assay [1], in assay [2], in [3], in assay [4], in assay [5] and in [6] was “inactive” throughout. Further, the Potency result in [8] and in assay [9] was “inactive” each time. Moreover, the outcome in assay [7] and in assay [10] was inactive.

`Cc1ccc(N(CC2=NCCN2)c2cccc(O)c2)cc1`: the Potency entry in assay [1], in assay [2], in assay [3], in assay [4], in assay [5] and in assay [6] was “inactive” in each case. For the same molecule, the Potency entry in assay [8] and in assay [9] was “inactive” throughout. Also, the call in [7] was inactive.

With `CCCCCCCC(=O)OCCCCCC`, the Potency entry in assay [1], in assay [2], in assay [3], in assay [4], in [5] and in assay [6] was “inactive” in each case. Besides, the Potency result in [8] and in [9] was “inactive” in each case. The call in assay [7] and in assay [10] was inactive.

As to `CCCC(=O)OC(=O)CCC`, the Potency entry in [1], in [2], in assay [3], in assay [4], in assay [5] and in assay [6] was “inactive” in each case. Also, the Potency entry in assay [8] and in assay [9] was “inactive” throughout. In addition, in assay [7], the outcome was inactive.

For the molecule `FC(F)(F)C(F)(F)C(F)(F)C(F)(F)CCI`, the Potency result in assay [1], in [2], in [3], in [4], in assay [5] and in [6] was “inactive” throughout. For the same molecule, the Potency result in assay [8] and in assay [9] was “inactive” in each case. Besides, the molecule was classed as inactive in assay [7].

On to `N[C@@H](Cc1cc(I)c(O)c(I)c1)C(=O)O`, for which the Potency entry in assay [1], in [2], in assay [3], in assay [4], in assay [5] and in assay [6] was “inactive” each time. Further, the Potency entry in assay [8] and in assay [9] was “inactive” throughout. Further, in assay [7], the molecule was called inactive.

As to `CC1=CC[C@@H]2C[C@H]1C2(C)C`, the activity change, negative = inhibition was 8.95% [at 19 µM] in [1] and 6.78% [at 18.9 µM] in [4]. Moreover, the activity change, negative = cytotoxicity in assay [2] was 3.72% [at 19 µM]; in assay [5], 0.83% [at 18.9 µM]; in assay [6], -14.1% [at 19 µM]; in assay [8], 7.86% [at 15.8 µM]. In addition, in [3], the activation was 3.56% [at 19 µM]. In addition, the viability change, negative = cytotoxic in assay [7] was 2.23% [at 15.8 µM].

Regarding `CCN(CC)CC(=O)Nc1c(C)cccc1C(=O)OC`, the Potency result in assay [1], in assay [2], in assay [3], in [4], in assay [5] and in [6] was “inactive” in each case. Further, the Potency result in assay [8] and in assay [9] was “inactive” each time. Besides, the call in [7] was inactive.

On to `Cc1cn([C@H]2C[C@H](F)[C@@H](CO)O2)c(=O)[nH]c1=O`, for which the Potency result in assay [1], in assay [2], in [3], in assay [4], in [5] and in assay [6] was “inactive” in each case. In addition, the Potency entry in assay [8] and in assay [9] was “inactive” in each case. The call in assay [7] was inactive.

Turning to `CCCCCCCCCCCCCOC(=O)CCSCCC(=O)OCCCCCCCCCCCCC`, the activity change, negative = inhibition was -0.382% [at 19 µM] in assay [1] and 5.83% [at 18.9 µM] in assay [4]. Further, the activity change, negative = cytotoxicity was -1.3% [at 19 µM] in assay [2], -8.45% [at 18.9 µM] in assay [5], 36.2% [at 19 µM] in assay [6] and -1.41% [at 15.8 µM] in assay [8]. The Potency in assay [3] was 644 nM (active). Further, the viability change, negative = cytotoxic in assay [7] was 16.1% [at 15.8 µM]. The activation in assay [9] was 1.33% [at 15.8 µM].

As to `CNC1CCCN(c2c(F)cc3c(=O)c(C(=O)O)cn(C4CC4)c3c2OC)C1` (stereo not given), the Potency entry in assay [1], in [2], in assay [3], in [4], in assay [5] and in assay [6] was “inactive” in each case. Further, the Potency result in assay [8] was “inactive”. Also, the call in assay [7] was inactive.

In the case of `O=C(O)c1cc(Cl)cc(Cl)c1O`, the Potency entry in assay [1], in assay [2], in [3], in assay [4], in assay [5] and in assay [6] was “inactive” in each case. Moreover, the Potency result in assay [8] and in [9] was “inactive” in each case. For the same molecule, the molecule was called inactive in assay [7].

As to `O=C(O)CNC(=O)c1ccccc1I`, the Potency result in [1], in assay [2], in assay [3], in assay [4], in assay [5] and in assay [6] was “inactive” each time. The Potency entry in assay [8] and in assay [9] was “inactive” each time. Besides, the result in assay [7] was inactive.

For `O=C(O)c1cccc(C[C@@H]2COc3ccc(OCc4nc5cc(F)ccc5s4)cc3[C@@H]2O)c1`, the Potency entry in assay [1], in [2], in assay [3], in assay [4], in assay [5] and in assay [6] was “inactive” each time. Also, the Potency result in assay [8] and in assay [9] was “inactive” throughout. For the same molecule, the molecule was called inactive in assay [7].

`O=C1CC[C@@H](C(=O)O)N1`: the Potency result in assay [1], in assay [2], in assay [3], in [4], in assay [5] and in assay [6] was “inactive” in each case. In addition, the Potency entry in assay [8] and in assay [9] was “inactive” each time. The result in assay [7] and in assay [10] was inactive.

With `CC(C)C(=O)OCCOc1ccccc1`, the Potency result in assay [1], in assay [2], in [3], in assay [4], in assay [5] and in [6] was “inactive” throughout. Besides, the Potency result in assay [8] and in assay [9] was “inactive” each time. Also, the call in assay [7] was inactive.

As for `COc1cc(NS(=O)(=O)c2ccc(N)cc2)nc(C)n1`, the Potency entry in assay [1], in assay [2], in [3], in assay [4], in assay [5] and in [6] was “inactive” each time. The Potency entry in assay [8] and in [9] was “inactive” in each case. In assay [7], the molecule was classed as inactive.

With `CC(C)c1ccc(C#N)cc1`, the Potency result in assay [1], in [2], in [3], in assay [4], in assay [5] and in assay [6] was “inactive” in each case. In addition, the Potency entry in [8] and in assay [9] was “inactive” in each case. For the same molecule, in [7], the result was inactive.

Regarding `CC[C@H]1OC(=O)[C@H](C)[C@@H](O[C@H]2C[C@@](C)(OC)[C@@H](O)[C@H](C)O2)[C@H](C)[C@@H](O[C@@H]2O[C@H](C)C[C@H](N(C)C)[C@H]2O)[C@](C)(O)C[C@@H](C)C(=O)[C@H](C)[C@@H](O)[C@]1(C)O`, the Potency result in [1], in assay [2], in assay [3], in assay [4], in assay [5] and in assay [6] was “inactive” throughout. Moreover, in assay [8], the Potency entry is “inactive”. Besides, the result in assay [7] was inactive.
